As a reminder, the inhibition is the change of the read-out against control, counted positive when it falls.

Four molecules from ChEMBL document CHEMBL1961873, “Compounds: GSK PKIS; Assays: Nanosyn kinase panel” (2012) can be followed below.

In test [1] the target is Ribosomal protein S6 kinase alpha-6 (Homo sapiens) (UniProt Q9UK32). The note with it: at 1 µM.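 Also: each value is a mean inhibition of RSK4 from a GSK PKIS panel screen.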
Test [2] addresses T1, Serine/threonine-protein kinase Sgk1 (Homo sapiens) (UniProt O00141).
T1 sequence (whole entry): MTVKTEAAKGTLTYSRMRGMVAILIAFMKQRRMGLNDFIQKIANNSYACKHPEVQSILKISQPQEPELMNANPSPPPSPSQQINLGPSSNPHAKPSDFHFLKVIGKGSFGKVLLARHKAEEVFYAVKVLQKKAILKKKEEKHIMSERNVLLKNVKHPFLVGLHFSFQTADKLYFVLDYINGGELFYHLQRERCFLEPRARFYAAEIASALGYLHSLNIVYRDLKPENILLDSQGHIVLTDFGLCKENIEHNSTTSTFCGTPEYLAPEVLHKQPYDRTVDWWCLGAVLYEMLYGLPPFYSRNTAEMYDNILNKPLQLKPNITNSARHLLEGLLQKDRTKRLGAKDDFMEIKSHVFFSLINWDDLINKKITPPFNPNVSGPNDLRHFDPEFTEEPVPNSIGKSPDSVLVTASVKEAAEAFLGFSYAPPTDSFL
The note with it: at 0.1 µM.

Test [3] deals with T1, Serine/threonine-protein kinase Sgk1 (Homo sapiens). The settings on record: at 1 µM.
Test [4] deals with T2, Serine/threonine-protein kinase Sgk2 (Homo sapiens) (UniProt Q9HBY8).
T2 sequence (whole entry): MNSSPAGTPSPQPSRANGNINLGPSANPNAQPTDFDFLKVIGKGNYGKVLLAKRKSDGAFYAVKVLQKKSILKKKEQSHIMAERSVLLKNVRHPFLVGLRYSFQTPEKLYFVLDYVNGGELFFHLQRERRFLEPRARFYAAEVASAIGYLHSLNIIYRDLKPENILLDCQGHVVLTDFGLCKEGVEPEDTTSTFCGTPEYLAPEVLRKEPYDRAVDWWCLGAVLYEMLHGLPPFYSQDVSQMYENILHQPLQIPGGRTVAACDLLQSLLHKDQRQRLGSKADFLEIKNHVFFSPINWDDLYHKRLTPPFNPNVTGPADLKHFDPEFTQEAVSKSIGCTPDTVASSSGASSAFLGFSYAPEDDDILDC
The note with it: at 0.1 µM.

Test [5] addresses T2, Serine/threonine-protein kinase Sgk2 (Homo sapiens). The note with it: at 1 µM.
In test [6] the target is T3, Serine/threonine-protein kinase Sgk3 (Homo sapiens) (UniProt Q96BR1).
T3 sequence (whole entry): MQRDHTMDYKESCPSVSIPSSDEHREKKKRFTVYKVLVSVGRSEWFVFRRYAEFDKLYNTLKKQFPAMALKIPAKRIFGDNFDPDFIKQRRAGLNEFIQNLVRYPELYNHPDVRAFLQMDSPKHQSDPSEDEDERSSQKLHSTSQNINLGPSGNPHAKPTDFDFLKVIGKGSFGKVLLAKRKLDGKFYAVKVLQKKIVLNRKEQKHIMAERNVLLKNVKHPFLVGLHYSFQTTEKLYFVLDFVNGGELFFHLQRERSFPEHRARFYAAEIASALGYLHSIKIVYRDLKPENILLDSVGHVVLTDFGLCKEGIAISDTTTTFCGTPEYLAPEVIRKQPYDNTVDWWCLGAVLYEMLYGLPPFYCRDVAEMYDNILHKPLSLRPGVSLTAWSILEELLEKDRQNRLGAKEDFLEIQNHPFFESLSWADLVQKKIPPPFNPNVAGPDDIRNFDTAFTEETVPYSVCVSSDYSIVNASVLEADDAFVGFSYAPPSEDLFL
The note with it: at 0.1 µM.

Test [7] deals with T3, Serine/threonine-protein kinase Sgk3 (Homo sapiens). The note with it: at 1 µM.
Test [8] addresses 5'-AMP-activated protein kinase catalytic subunit alpha-1 (Homo sapiens) (UniProt Q13131). The settings on record: at 0.1 µM.
The target is the same in test [9]. The settings on record: at 1 µM.
The target of test [10] is 5'-AMP-activated protein kinase catalytic subunit alpha-2 (Homo sapiens) (UniProt P54646). The note with it: at 0.1 µM.
Test [11] has the same target. The settings on record: at 1 µM.
In test [12] the target is T4, NUAK family SNF1-like kinase 1 (Homo sapiens) (UniProt O60285).
T4 sequence (whole entry): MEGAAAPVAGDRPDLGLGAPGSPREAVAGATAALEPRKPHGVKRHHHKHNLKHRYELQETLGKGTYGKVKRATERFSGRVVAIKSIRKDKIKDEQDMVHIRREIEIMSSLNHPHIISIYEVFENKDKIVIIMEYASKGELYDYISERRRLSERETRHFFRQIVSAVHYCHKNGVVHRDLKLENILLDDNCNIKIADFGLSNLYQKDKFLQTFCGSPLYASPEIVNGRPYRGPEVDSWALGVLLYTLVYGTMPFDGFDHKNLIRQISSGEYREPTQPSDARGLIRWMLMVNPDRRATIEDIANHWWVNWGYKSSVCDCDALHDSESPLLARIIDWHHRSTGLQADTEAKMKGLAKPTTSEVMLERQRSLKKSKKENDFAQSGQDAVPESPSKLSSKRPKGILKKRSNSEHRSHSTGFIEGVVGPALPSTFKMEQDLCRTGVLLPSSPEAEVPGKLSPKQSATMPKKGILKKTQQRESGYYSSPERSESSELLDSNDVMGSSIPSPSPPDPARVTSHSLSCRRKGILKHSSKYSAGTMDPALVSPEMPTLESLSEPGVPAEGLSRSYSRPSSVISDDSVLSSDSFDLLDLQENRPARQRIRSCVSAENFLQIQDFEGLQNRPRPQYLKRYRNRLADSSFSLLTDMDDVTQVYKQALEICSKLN
The settings on record: at 0.1 µM.

In test [13] the target is T4, NUAK family SNF1-like kinase 1 (Homo sapiens). The settings on record: at 1 µM.
Test [14] has as its target T5, Serine/threonine-protein kinase BRSK1 (Homo sapiens) (UniProt Q8TDC3).
T5 sequence (whole entry): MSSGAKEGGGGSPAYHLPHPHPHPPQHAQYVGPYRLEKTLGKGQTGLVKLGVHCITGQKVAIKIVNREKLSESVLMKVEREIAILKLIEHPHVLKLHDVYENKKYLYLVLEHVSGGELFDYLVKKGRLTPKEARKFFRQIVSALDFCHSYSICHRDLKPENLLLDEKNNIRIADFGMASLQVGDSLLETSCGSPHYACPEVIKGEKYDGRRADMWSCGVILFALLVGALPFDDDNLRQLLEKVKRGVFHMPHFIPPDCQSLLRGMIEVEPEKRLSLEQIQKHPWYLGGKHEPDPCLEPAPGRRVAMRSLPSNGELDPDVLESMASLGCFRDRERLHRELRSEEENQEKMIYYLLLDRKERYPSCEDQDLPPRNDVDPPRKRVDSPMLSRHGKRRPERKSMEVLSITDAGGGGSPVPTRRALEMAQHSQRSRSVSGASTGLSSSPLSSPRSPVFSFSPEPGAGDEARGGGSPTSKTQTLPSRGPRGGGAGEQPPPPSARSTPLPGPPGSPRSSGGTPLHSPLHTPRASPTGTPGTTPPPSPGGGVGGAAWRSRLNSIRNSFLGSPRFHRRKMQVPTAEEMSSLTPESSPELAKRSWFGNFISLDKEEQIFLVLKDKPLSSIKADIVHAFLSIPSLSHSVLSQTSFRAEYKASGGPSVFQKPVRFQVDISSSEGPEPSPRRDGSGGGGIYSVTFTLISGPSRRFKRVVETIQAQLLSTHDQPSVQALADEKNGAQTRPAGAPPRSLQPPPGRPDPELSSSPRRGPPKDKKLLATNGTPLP
The settings on record: at 0.1 µM.

Test [15] concerns the target T5, Serine/threonine-protein kinase BRSK1 (Homo sapiens). The note with it: at 1 µM.
The target of test [16] is T6, Serine/threonine-protein kinase BRSK2 (Homo sapiens) (UniProt Q8IWQ3).
T6 sequence (whole entry): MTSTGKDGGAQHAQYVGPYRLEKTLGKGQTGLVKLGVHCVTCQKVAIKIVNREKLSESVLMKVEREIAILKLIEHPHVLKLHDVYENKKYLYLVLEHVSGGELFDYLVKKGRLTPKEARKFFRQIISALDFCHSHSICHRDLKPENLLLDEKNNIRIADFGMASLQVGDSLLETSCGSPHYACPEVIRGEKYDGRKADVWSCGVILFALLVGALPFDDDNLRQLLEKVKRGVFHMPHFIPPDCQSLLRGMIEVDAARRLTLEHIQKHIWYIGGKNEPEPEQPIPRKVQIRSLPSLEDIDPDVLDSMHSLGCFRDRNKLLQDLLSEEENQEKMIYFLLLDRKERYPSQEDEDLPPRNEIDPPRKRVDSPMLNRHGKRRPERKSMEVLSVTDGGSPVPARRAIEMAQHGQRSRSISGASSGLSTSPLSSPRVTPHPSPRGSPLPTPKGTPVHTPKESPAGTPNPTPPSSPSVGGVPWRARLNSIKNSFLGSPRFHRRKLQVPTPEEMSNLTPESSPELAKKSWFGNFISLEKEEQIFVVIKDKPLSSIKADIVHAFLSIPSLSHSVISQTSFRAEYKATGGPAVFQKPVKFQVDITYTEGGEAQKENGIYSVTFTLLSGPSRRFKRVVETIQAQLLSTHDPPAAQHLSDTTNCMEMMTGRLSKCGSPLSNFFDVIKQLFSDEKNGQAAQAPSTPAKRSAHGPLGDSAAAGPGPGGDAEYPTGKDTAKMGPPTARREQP
The settings on record: at 0.1 µM.

The target in test [17] is T6, Serine/threonine-protein kinase BRSK2 (Homo sapiens). The note with it: at 1 µM.
In test [18] the target is Calcium/calmodulin-dependent protein kinase type 1D (Homo sapiens) (UniProt Q8IU85). The settings on record: at 0.1 µM.
Test [19] has the same target. The note with it: at 1 µM.
Test [20] concerns the target Calcium/calmodulin-dependent protein kinase type II subunit alpha (Homo sapiens) (UniProt Q9UQM7). The settings on record: at 0.1 µM.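 Also: reported values are averages (mean inhibition of CAMK2A).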

Ribosomal protein S6 kinase alpha-6 (Homo sapiens), sequence (Q9UK32 whole entry): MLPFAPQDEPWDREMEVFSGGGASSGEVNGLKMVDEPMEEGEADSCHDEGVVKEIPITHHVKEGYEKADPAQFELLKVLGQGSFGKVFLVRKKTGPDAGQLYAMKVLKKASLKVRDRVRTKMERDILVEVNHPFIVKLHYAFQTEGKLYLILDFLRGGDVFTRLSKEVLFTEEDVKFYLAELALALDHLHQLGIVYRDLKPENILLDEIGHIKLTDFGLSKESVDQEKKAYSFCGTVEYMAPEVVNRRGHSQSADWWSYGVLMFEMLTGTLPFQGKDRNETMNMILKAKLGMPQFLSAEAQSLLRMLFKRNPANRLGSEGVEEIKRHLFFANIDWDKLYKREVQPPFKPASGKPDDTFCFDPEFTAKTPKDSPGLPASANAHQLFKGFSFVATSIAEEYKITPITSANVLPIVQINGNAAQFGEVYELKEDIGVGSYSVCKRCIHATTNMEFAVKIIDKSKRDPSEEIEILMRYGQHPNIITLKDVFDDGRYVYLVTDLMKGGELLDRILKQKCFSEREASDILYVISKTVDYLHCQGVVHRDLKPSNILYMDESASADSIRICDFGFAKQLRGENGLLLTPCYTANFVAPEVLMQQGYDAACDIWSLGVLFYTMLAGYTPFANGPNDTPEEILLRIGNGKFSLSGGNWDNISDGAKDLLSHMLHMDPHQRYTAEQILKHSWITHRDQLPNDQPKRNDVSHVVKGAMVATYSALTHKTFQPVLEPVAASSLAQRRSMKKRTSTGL
Calcium/calmodulin-dependent protein kinase type 1D (Homo sapiens), sequence (Q8IU85 whole entry, looked up): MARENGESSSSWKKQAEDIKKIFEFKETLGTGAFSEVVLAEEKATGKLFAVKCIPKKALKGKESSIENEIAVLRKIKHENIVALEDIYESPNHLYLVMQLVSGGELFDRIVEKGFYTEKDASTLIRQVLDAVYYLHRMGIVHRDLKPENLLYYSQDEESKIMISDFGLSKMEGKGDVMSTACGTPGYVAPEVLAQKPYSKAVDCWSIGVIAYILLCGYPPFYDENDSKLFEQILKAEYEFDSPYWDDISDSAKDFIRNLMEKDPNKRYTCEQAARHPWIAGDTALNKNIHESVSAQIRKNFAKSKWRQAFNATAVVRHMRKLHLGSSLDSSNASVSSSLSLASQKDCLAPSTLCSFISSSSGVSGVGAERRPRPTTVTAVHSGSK
5'-AMP-activated protein kinase catalytic subunit alpha-2 (Homo sapiens), sequence (P54646 whole entry, looked up): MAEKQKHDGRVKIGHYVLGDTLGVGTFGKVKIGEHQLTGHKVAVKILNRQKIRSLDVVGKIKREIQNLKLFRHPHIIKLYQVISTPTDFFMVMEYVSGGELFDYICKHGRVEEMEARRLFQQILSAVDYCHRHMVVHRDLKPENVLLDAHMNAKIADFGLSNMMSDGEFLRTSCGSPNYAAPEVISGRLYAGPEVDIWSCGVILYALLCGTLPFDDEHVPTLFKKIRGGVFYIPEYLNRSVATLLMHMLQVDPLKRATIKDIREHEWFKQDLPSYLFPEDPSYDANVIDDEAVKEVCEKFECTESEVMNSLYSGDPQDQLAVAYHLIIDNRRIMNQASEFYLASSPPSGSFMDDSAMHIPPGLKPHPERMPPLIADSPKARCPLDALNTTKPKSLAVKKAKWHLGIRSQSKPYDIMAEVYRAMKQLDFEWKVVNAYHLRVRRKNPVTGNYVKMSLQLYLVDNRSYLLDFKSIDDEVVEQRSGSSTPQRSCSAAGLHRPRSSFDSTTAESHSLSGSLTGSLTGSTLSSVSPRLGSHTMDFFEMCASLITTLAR
Calcium/calmodulin-dependent protein kinase type II subunit alpha (Homo sapiens), sequence (Q9UQM7 whole entry): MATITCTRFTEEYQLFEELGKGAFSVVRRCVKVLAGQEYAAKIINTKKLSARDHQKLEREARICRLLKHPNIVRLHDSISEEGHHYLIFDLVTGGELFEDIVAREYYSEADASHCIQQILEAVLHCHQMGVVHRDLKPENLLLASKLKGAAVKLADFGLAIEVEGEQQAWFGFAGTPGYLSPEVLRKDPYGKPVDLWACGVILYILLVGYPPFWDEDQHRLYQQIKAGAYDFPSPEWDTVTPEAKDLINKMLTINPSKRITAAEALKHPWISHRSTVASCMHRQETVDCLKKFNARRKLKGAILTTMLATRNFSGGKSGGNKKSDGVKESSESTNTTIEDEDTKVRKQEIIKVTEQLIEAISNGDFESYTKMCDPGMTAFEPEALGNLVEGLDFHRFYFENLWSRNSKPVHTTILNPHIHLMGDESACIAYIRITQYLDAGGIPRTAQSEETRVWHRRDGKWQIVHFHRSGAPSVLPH
5'-AMP-activated protein kinase catalytic subunit alpha-1 (Homo sapiens), sequence (Q13131 whole entry, looked up): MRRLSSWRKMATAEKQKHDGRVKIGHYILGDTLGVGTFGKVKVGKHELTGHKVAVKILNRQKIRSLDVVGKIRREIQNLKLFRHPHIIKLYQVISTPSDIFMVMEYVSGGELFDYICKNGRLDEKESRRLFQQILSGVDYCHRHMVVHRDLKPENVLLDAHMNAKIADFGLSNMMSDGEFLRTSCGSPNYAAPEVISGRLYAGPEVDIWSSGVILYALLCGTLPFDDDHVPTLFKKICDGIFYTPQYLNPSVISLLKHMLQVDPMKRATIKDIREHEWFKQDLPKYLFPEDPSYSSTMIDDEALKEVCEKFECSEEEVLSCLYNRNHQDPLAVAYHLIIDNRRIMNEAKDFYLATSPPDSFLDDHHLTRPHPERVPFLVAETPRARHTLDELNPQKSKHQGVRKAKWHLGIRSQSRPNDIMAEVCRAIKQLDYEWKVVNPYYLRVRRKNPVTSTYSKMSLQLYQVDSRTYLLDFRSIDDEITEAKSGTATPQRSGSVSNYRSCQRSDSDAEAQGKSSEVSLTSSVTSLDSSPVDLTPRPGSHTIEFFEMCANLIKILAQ

With `Cc1cccc2c1NC(=O)/C2=N\Nc1ccc(S(N)(=O)=O)cc1`, the inhibition in test [1] amounted to 2.27%; in test [2] it was 0.42%; in test [3], 3.23%; in test [4], 2.93%; in test [5], 3.69%; in test [6], 0.3%. The inhibition is -0.24% in [7]; 2.8% in test [8]; 4.3% in test [9]; 0.95% in test [10]; 4.04% in [11]; 4.52% in test [12]. Further, the inhibition in [13] came to 19%; in test [14], 1.12%; in [15] it was 3.16%; in test [16], 0.94%; in [17], 4.49%; in test [18], 0.23%. Also, the inhibition in test [19] is 1.75%; in test [20] it was 4.56%.
In the case of `O=S(=O)(CCNCc1ccc(-c2ccc3ncnc(Nc4ccc(OCc5cccc(F)c5)c(Cl)c4)c3c2)o1)c1ccccc1`, the inhibition stood at 1.81% in [1]; 4.12% in [2]; 4.02% in test [3]; 4.25% in test [4]; 7.28% in [5]; 6.67% in [6]. The inhibition in [7] was determined as 5.71%; in [8] it was 7.7%; in test [9], 5.94%; in [10] it was 3.89%; in test [11] it was 4.37%; in test [12] it was 0.36%. In addition, the inhibition was 2.65% in [13]; -0.02% in [14]; 4.07% in test [15]; 3.29% in test [16]; 3.94% in test [17]; 1.31% in test [18]. In addition, the inhibition in [19] came to 1.55%; in test [20] it was 4.23%.
For `COc1cccc(-c2c[nH]c3c(N/N=C/c4ccncc4)ncnc23)c1`, the inhibition in test [1] amounted to 10.6%; in [2], 4.36%; in [3] it was 19.1%; in [4], 4.85%; in [5], 18.2%; in test [6], 2.69%. The inhibition was determined as 1.84% in test [7]; 1.39% in test [8]; 6.84% in test [9]; 0.02% in [10]; 7.68% in test [11]; 4.85% in test [12]. The inhibition was found to be 38.5% in test [13]; 3.83% in [14]; 21.4% in [15]; 4.82% in test [16]; 29.8% in test [17]; 2.11% in test [18]. Also, the inhibition was determined as 4.07% in test [19] and 3.48% in [20].
In the case of `COc1ccc(-c2cc(-c3c[nH]nc3-c3ccccn3)ccn2)cc1`, the inhibition was 1.8% in test [1]; 2.87% in test [2]; 7.39% in [3]; 5.02% in test [4]; 5.93% in [5]; 4.82% in test [6]. Further, the inhibition in test [7] was 6.74%; in test [8], 4.71%; in [9] it was 6.63%; in [10], 0.83%; in [11], 3.44%; in [12], -7.35%. Besides, the inhibition was 2.48% in test [13]; -0.01% in [14]; 2.6% in test [15]; 2.08% in [16]; 3.41% in [17]; 0.05% in [18]. Besides, the inhibition in [19] was -1.05%; in test [20] it was 4.66%.
